# Laboratory results from PubChem BioAssay (NCI).
# The panel holds about 83,000 compounds, 20% with a hit somewhere; the sample as a whole holds those more often.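 Growth was measured after 48 h exposure to one concentration of compound in 96-well plates. Values under 10 count as active.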 Unmarked numbers belong to inactive results. Active and inactive are the calls of the source.
# Test system: HL-60(TB) leukemia
# Assay: NCI-60 one-dose screen, 48 h (100 = growth as untreated, 0 = no growth, -100 = all killed)
# Conditions: 10 µM unless noted
row,Compound,growth
1,O=C(c1ccc(Cl)cc1)C1[C@H](c2ccc(Cl)cc2)[C@@H](c2ccccc2)NC12C(=O)Nc1ccc(Br)cc12 (stereo not given in full),22.3%
2,CC(C)(C)OC(=O)Nc1ccc(-c2cccc(Oc3ccc4nnc(Cl)n4n3)c2)cc1,64%
3,C#C[C@]1(O)CC[C@H]2[C@@H]3CC=C4c5sc(N6CCN(C)CC6)nc5CC[C@]4(C)[C@H]3CC[C@@]21C,6.2% (active)
4,O=C(/C=C/c1ccc(Cl)c(Cl)c1)Nc1ncc(Cc2ccc(Cl)c(Cl)c2)s1,48.2%
5,Nc1c(C(=O)Nc2ccc(Cl)cc2)sc2nc(-c3cnccn3)cc(-c3cccs3)c12,58.3%
6,O=C1[C@@H]2Cc3c([nH]c4ccccc34)[C@@H](c3ccc(Cl)cc3)N2C(=O)CN1C1CCN(Cc2c(F)cccc2F)CC1,0.352% (active)
7,CN1CCC(n2cc(Nc3ncc4c(=O)n(-c5c(Cl)cccc5Cl)cc(Br)c4n3)cn2)CC1,-13.8% (active)
8,COc1cc2oc(-c3cccc(NC(=O)c4cc(NC(=O)[C@H](C)NC(=O)OC(C)(C)C)ccc4C)c3)cc(=O)c2c(OC)c1OC,62.6%
9,CC(C)(C)Nc1nc2c(OCCc3ccccc3)cccn2c1-c1ccc(Cl)cc1,-27.8% (active)
10,COCCOc1ccc2ncc(C#Cc3cncc(C(=O)Nc4ccc(CN5CCN(C)CC5)c(C(F)(F)F)c4)c3)n2n1,16.7%
11,Cn1c(SC(C(=O)Nc2ccc(F)cc2)c2ccccc2)nc2ccccc2c1=O (stereo not given),103%
12,O=C1[C@H]2Cc3c([nH]c4ccccc34)[C@H](c3ccc(Cl)cc3)N2C(=O)CN1C1CCN(Cc2c(Cl)cccc2Cl)CC1,62.1%
13,C#Cc1nc(C2=C(C)C(=O)/C(=N/OC(C)=O)C2)cs1,20.4%
14,COc1cc2oc(-c3cccc(N)c3)cc(=O)c2c(OC)c1OC,96.8%
15,CCN(CC)Cc1c(-c2cccc(OC(F)(F)F)c2)[nH]c2ccc(N3CCCC3)cc2c1=O,72.9%
16,C/C(=C(/c1ccc(Cl)cc1)c1ccc(OCCN)cc1)c1ccc(C)cc1,102%
17,Cc1ccc(C2=Nn3c(nnc3-c3ccccc3)SC2)cc1,7.74% (active)
18,CNC(=O)c1c(NC(=O)c2ccc(F)cc2F)sc2c1CCC(=O)C2,-12.6% (active)

row,Compound,growth
1,COc1ccc(Cn2cc3c(c2-c2cc(OC)c(OC)c(OC)c2)CCc2c(CN4CCCC4)noc2-3)cc1,3.57% (active)
2,N=c1c2cc(-c3ccccc3)oc2ncn1/N=C/c1ccccc1,58.8%
3,CCN1CCN(c2ccc(NC(=O)Nc3ccc4c(ccn4-c4ccnc(C(=O)NC)c4)c3)cc2C(F)(F)F)CC1,96.6%
4,CCOC(=O)c1c(NC(=O)c2ccc(F)cc2F)sc2c1CCC(=O)C2,91.9%
5,COc1ccc(/C=C2\SC(=Nc3cc(C)on3)NC2=O)cc1,94.6%
6,Cc1nc2cnc(N)c(C#Cc3cncc(C(=O)Nc4ccc(Cl)c(C(F)(F)F)c4)c3)c2nc1C,15.8%
7,O=C(CN1CCN(c2cc(=O)n(-c3ccccc3)c3ccccc23)CC1)Nc1nc(-c2ccccc2)cs1,37.1%
8,Cn1ccnc1C(=O)/C=C/c1ccc(CNC(=O)c2c(F)c(F)c(F)c(F)c2F)cc1,20%
9,O=C1c2c(c3c4cccnc4[nH]c3c3ccc4ccccc4c23)C(=O)N1CCN1CCNCC1,64.2%
10,CC(=O)c1ccc(Nc2nc(SC(C)C)nc(-c3ccccc3)c2C#N)cc1,83.8%
11,CCC(=O)Nc1cc(Nc2cc(NC3CC3)n3ncc(C#N)c3n2)ccc1C,5.84% (active)
12,C#CCOc1ccc(/C=N/Nc2nc(-c3cc(Cl)ccc3Cl)cs2)cc1,91%
13,O=C(CSc1nc2ccccc2c(=O)n1-c1ccccc1)Nc1cccc(C(=O)/C=C/c2ccccc2Cl)c1,108%
14,Cn1cc(-c2nc(N)nnc2-c2c[nH]c3ccc(Br)cc23)c2cc(F)ccc21,75.3%
15,CN1CCN(c2ccc(Nc3nc(NCCCNS(=O)(=O)c4ccccc4)c4sccc4n3)cc2)CC1,-32.9% (active)
16,Cn1c2ccc(Br)cc2c2c3c(c4c5cc(F)ccc5oc4c21)C(=O)N(O)C3=O,99.6%
17,CCn1c2ccc(/C=N/OCCCN(C)C)cc2c2cc(/C=N/OCCCN(C)C)ccc21,-36.9% (active)
